High-throughput results (PubChem BioAssay)
KCNQ2 enhance – potentiators of rat KCNQ2 potassium channel. Potassium voltage-gated channel subfamily KQT member 2 (Rattus norvegicus), O88943. CHO-K1 KCNQ2, FluxOR thallium flux fluorescence; active compounds read high. B-score at 10 µM. 0.54% of 310,000 active;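 active = fluorescence ratio B-score at least 3 SD of library B-scores, with initial fluorescence B-score within 3 of them, cut at about 5.3 in these data; same plate scores as AID 2156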;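 also: B-score of peak minus minimum over baseline fluorescence ratio after K+ and Tl+ stimulus; positive B-score means potentiation of KCNQ2 with more thallium influx and brighter signal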
KCNQ2 block – rat KCNQ2 potassium channel inhibitors, primary screen, cell-based, CHO-K1, FluxOR thallium flux, B-score | Potassium voltage-gated channel subfamily KQT member 2 (Rattus norvegicus), O88943 | 20 min; active compounds read low | B-score at 10 µM | 1.1% of 310,000 active;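 active = fluorescence ratio B-score at most minus 3 library SDs, with starting brightness B-score within 2 library SDs, cut at about -5.5 in these data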
* hit, by the source's call. Shown are actives, neighbours in structure and some others; about 1.6% of the full set was active somewhere.

How did CC1=C(C(=O)Nc2ccccc2)C(c2ccco2)C(C#N)=C(SCC(=O)OC(C)C)N1 (centres undefined) do in these assays?
KCNQ2 enhance: 0.08; KCNQ2 block: inactive

Results for O=C(/C(=C/c1ccc(Cl)cc1)c1nc2ccccc2[nH]1)c1cccs1 ?
KCNQ2 enhance: -6.3; KCNQ2 block: -6.3*

What do the screens show for `Cc1ccc(NCc2ccccc2OCc2ccccc2F)cc1`?
KCNQ2 block: inactive

Results for O=C(Cc1csc(NC(=O)c2ccc(F)cc2)n1)NO ?
KCNQ2 enhance: -5.7; KCNQ2 block: -5.7*

What do the screens show for `O=C(OCc1ccccc1)c1cccc(-c2nnc(-c3ccccc3)o2)c1`?
KCNQ2 enhance: -6.3; KCNQ2 block: -6.3*

What do the screens show for `CC(C)(C)c1ccc(NC(=O)CNC2CCCc3ccccc32)cc1` (centres undefined)?
KCNQ2 enhance: -6.9; KCNQ2 block: -6.9*

Results for Cc1ccc(-n2nnnc2SCC(=O)NC2CCCc3ccccc32)c(C)c1 (centres undefined) ?
KCNQ2 enhance: -6.5; KCNQ2 block: -6.5*

How did COc1cc2c(cc1OC)CN(C(=O)Cc1c(F)cccc1Cl)CC2 do in these assays?
KCNQ2 enhance: 3.4; KCNQ2 block: inactive

Results for CCCc1ccc(OCc2ccc(C(=O)N3CCN(c4ccccn4)CC3)o2)c(OC)c1 ?
KCNQ2 enhance: -5.9; KCNQ2 block: -5.9*

What do the screens show for `CC(Sc1cccc[n+]1[O-])C(=O)Nc1ccc(Oc2ccccc2)cc1` (centres undefined)?
KCNQ2 block: inactive

Results for Cc1cc(C(F)(F)F)nc(SCC(=O)Nc2ccccc2)n1 ?
KCNQ2 enhance: 0.13; KCNQ2 block: inactive

What do the screens show for `CCOC(=O)c1ccc(-c2cc(C)no2)[nH]1`?
KCNQ2 enhance: 0.96; KCNQ2 block: inactive

How did Cc1cccnc1NC(=O)CSc1ncnc2sc(C)c(C)c12 do in these assays?
KCNQ2 block: inactive

Results for COc1ccc(NC(=S)N2CCC(C(O)(c3ccccc3)c3ccccc3)CC2)cc1 ?
KCNQ2 enhance: 6.7*; KCNQ2 block: inactive

How did CCOc1ccccc1Oc1c(C)oc2cc(OC(=O)c3ccco3)ccc2c1=O do in these assays?
KCNQ2 block: inactive

What do the screens show for `COc1cc(Cl)c(C)cc1NC(=O)CNC(C)c1ccccc1OC` (centres undefined)?
KCNQ2 enhance: -5.8; KCNQ2 block: -5.8*

What do the screens show for `CCN=C(NCC)SC1CC(=O)N(c2cccc(OCC)c2)C1=O` (centres undefined)?
KCNQ2 enhance: -6.2; KCNQ2 block: -6.2*

What do the screens show for `O=C(COc1ccc(C(=O)NCCN2CCOCC2)cc1)Nc1cccc(C(F)(F)F)c1`?
KCNQ2 enhance: -5.7; KCNQ2 block: -5.7*

What do the screens show for `O=C(Nc1nc(-c2ccc(Cl)cc2Cl)cs1)c1ccc(OCC2CCCO2)cc1` (centres undefined)?
KCNQ2 block: inactive

What do the screens show for `CCOc1ccc(NC(=O)COc2ccc(C(=O)NC(C)c3ccc(S(N)(=O)=O)cc3)cc2OC)cc1` (centres undefined)?
KCNQ2 block: inactive

Results for CCOc1ccc(C(=O)NCC(=O)N2CCN(c3ccccc3O)CC2)cc1 ?
KCNQ2 enhance: 0.28; KCNQ2 block: inactive

How did O=C(CN(CC1CCCO1)C(=O)CNS(=O)(=O)c1ccc(F)cc1)NC1CCCC1 (centres undefined) do in these assays?
KCNQ2 block: inactive

How did O=[N+]([O-])c1cc(Cl)ccc1N1CCCC1 do in these assays?
KCNQ2 enhance: 0.43; KCNQ2 block: inactive

How did CCCN1CCN(C(=O)c2c(Cl)cnn2C)CC1 do in these assays?
KCNQ2 enhance: 1.2; KCNQ2 block: inactive

What do the screens show for `COc1ccccc1C(=O)Nc1cc(-c2ccc(C)cc2)no1`?
KCNQ2 block: inactive

How did CCOC(=O)C1=C(c2ccccc2)NC(=O)NC1c1ccc(OC)c(OC)c1 (centres undefined) do in these assays?
KCNQ2 block: inactive

Results for Cc1nc2sc3c(c2c(=O)[nH]1)CCCCC3 ?
KCNQ2 block: inactive

What do the screens show for `Cc1ccccc1NC(=O)NCCCCc1ccccc1`?
KCNQ2 block: inactive

How did CC(=O)Nc1cccc(NC(=O)CSc2ncc(-c3ccc(Cl)cc3)n2Cc2ccco2)c1 do in these assays?
KCNQ2 enhance: -6.6; KCNQ2 block: -6.6*

What do the screens show for `COc1ccc(Cl)cc1NC(=O)CC1CCCC1`?
KCNQ2 block: inactive

Results for Cc1ccc2c(C)c(C(=O)N3CCN(c4cnccn4)CC3)oc2c1C ?
KCNQ2 block: inactive

How did Cc1c(Cl)cccc1NCC(=O)Nc1ccc(Cl)cc1F do in these assays?
KCNQ2 enhance: -6.8; KCNQ2 block: -6.8*

How did C/C(=N\OCc1nc2ccccc2c(=O)n1/N=C/c1cc([N+](=O)[O-])ccc1O)c1ccccc1 do in these assays?
KCNQ2 enhance: 2.1; KCNQ2 block: inactive

What do the screens show for `CCOC(=O)C1=NN(C(=O)Cc2ccccc2)C(O)(c2ccc(Cl)cc2)C1` (centres undefined)?
KCNQ2 block: inactive

How did COc1cc(CCCN2C(=O)C(=O)NC[C@H]2Cc2cccc3ccccc23)cc(OC)c1OC do in these assays?
KCNQ2 enhance: 9.6*; KCNQ2 block: inactive
